From the supplement of paper PMC6555819

Key:
Experiment in all cases: PBM binding z-score (relative to random genomic background probes); higher = stronger binding; sequences stand for … in GC…GCGATTGACAGCGTAGAATGAAGG
[1] = system: FXR:RXRa (NR concentration 270 nM, RXRa partner concentration 90 nM)
Method in brief: (§1)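 Probes were double-stranded and carried 34-nt variable regions with direct-repeat seeds, single-nucleotide variants, half-site ablations and random human genomic background sequences, printed on custom Agilent 4×180K protein-binding microarrays. Arrays were incubated 1 h with ligand-free nuclear receptor dimers in PBS pH 7.4, 2% milk, 0.02% Triton X-100, 1 mM DTT, 0.2 mg/mL BSA and 0.4 mg/ml salmon testes DNA. Antibodies against each partner (one per run) detected binding, and scanned fluorescence was regression-normalized. Binding z-scores use the random background probes as reference.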

[2] = system: LXRa:RXRa (NR concentration 270 nM, RXRa partner concentration 90 nM)
Method in brief: as §1

[3] = system: LXRa homodimer (NR concentration 270 nM)
Method in brief: as §1

[4] = system: LXRb:RXRa (NR concentration 270 nM, RXRa partner concentration 90 nM)
Method in brief: as §1

[5] = system: LXRb homodimer (NR concentration 270 nM)
Method in brief: as §1

[6] = system: PPARa:RXRa (NR concentration 270 nM, RXRa partner concentration 90 nM)
Method in brief: as §1

[7] = system: PPARg:RXRa (NR concentration 180 nM, RXRa partner concentration 90 nM)
Method in brief: as §1

[8] = system: PPARg:RXRa 270nM:90nM, anti-RXR (NR concentration 270 nM, RXRa partner concentration 90 nM)
Method in brief: as §1

[9] = system: PPARg:RXRa 30nM:10nM, anti-RXR (NR concentration 30 nM, RXRa partner concentration 10 nM)
Method in brief: as §1

[10] = system: PPARg:RXRa 90nM:30nM, anti-RXR (NR concentration 90 nM, RXRa partner concentration 30 nM)
Method in brief: as §1

[11] = system: PPARg:RXRa DBDmut IVT, anti-RXR (DBD mutation: RXRa K156A/R161A, NR concentration 270 nM, RXRa partner concentration 90 nM)
Method in brief: as §1

[12] = system: PPARg:RXRa IVT, anti-PPARg (NR concentration 270 nM, RXRa partner concentration 90 nM)
Method in brief: as §1

[13] = system: PPARg DBDmut:RXRa IVT, anti-PPARg (DBD mutation: PPARg1 K132A/R137A, NR concentration 270 nM, RXRa partner concentration 90 nM)
Method in brief: as §1

[14] = system: PPARg DBDmut IVT, anti-PPARg (DBD mutation: PPARg1 K132A/R137A, NR concentration 270 nM)
Method in brief: as §1

[15] = system: PPARg homodimer (NR concentration 180 nM)
Method in brief: as §1

[16] = system: PXR:RXRa (NR concentration 270 nM, RXRa partner concentration 90 nM)
Method in brief: as §1

[17] = system: PXR homodimer (NR concentration 270 nM)
Method in brief: as §1

[18] = system: RARa:RXR (NR concentration 270 nM, RXRa partner concentration 90 nM)
Method in brief: as §1

[19] = system: RARa homodimer (NR concentration 270 nM)
Method in brief: as §1

[20] = system: RARb:RXRa (NR concentration 270 nM, RXRa partner concentration 90 nM)
Method in brief: as §1

## GTACCAAGGTGAATAGGTCGTTAATGAGTAGGCG
[1]
  PBM binding z-score: 0.719
[2]
  PBM binding z-score: 0.484
[3]
  PBM binding z-score: -0.0766
[4]
  PBM binding z-score: 0.302
[5]
  PBM binding z-score: -0.312
[6]
  PBM binding z-score: 2.18
[7]
  PBM binding z-score: 1.38
[8]
  PBM binding z-score: 1.71
[9]
  PBM binding z-score: 0.588
[10]
  PBM binding z-score: 1.07
[11]
  PBM binding z-score: 1.75
[12]
  PBM binding z-score: 2.66
[13]
  PBM binding z-score: 0.399
[14]
  PBM binding z-score: 0.346
[15]
  PBM binding z-score: 1.46
[16]
  PBM binding z-score: 0.664
[17]
  PBM binding z-score: 0.393
[18]
  PBM binding z-score: 1.44
[19]
  PBM binding z-score: 0.00305
[20]
  PBM binding z-score: 1.91

## CCTACTGGGCCATTCAGAGGCCATTGATCATATG
[1]
  PBM binding z-score: -0.101
[2]
  PBM binding z-score: -0.261
[3]
  PBM binding z-score: -0.0422
[4]
  PBM binding z-score: -0.326
[5]
  PBM binding z-score: -0.546
[6]
  PBM binding z-score: 0.543
[7]
  PBM binding z-score: 0.541
[8]
  PBM binding z-score: 0.6
[9]
  PBM binding z-score: -0.265
[10]
  PBM binding z-score: 0.287
[11]
  PBM binding z-score: 4.1
[12]
  PBM binding z-score: 3.43
[13]
  PBM binding z-score: -0.542
[14]
  PBM binding z-score: -0.403
[15]
  PBM binding z-score: 0.212
[16]
  PBM binding z-score: -0.174
[17]
  PBM binding z-score: -0.0574
[18]
  PBM binding z-score: -0.153
[19]
  PBM binding z-score: -0.498
[20]
  PBM binding z-score: 0.712

## TCTTGTAGATCAGCACGTTAAGAAAGCTGGCCAA
[1]
  PBM binding z-score: 0.121
[2]
  PBM binding z-score: 0.0301
[3]
  PBM binding z-score: -0.232
[4]
  PBM binding z-score: -0.0159
[5]
  PBM binding z-score: -0.411
[6]
  PBM binding z-score: 0.18
[7]
  PBM binding z-score: -0.291
[8]
  PBM binding z-score: 0.766
[9]
  PBM binding z-score: 2.47
[10]
  PBM binding z-score: 1.43
[11]
  PBM binding z-score: 1.32
[12]
  PBM binding z-score: -0.181
[13]
  PBM binding z-score: -0.456
[14]
  PBM binding z-score: -0.271
[15]
  PBM binding z-score: -0.311
[16]
  PBM binding z-score: 0.0608
[17]
  PBM binding z-score: 0.0555
[18]
  PBM binding z-score: 0.441
[19]
  PBM binding z-score: 0.0158
[20]
  PBM binding z-score: -0.204

## CGAACTAGGTCATCCAGGACACTGAATACATTGA
[1]
  PBM binding z-score: 4.41
[2]
  PBM binding z-score: 3.1
[3]
  PBM binding z-score: 0.974
[4]
  PBM binding z-score: 2.29
[5]
  PBM binding z-score: 0.265
[6]
  PBM binding z-score: 4.94
[7]
  PBM binding z-score: 7.9
[8]
  PBM binding z-score: 6.43
[9]
  PBM binding z-score: 3.85
[10]
  PBM binding z-score: 5.81
[11]
  PBM binding z-score: 8.38
[12]
  PBM binding z-score: 8.23
[13]
  PBM binding z-score: 3.17
[14]
  PBM binding z-score: 1.12
[15]
  PBM binding z-score: 2.19
[16]
  PBM binding z-score: 2.31
[17]
  PBM binding z-score: 1.65
[18]
  PBM binding z-score: 2.99
[19]
  PBM binding z-score: 1.29
[20]
  PBM binding z-score: 3.98

## ATCGAAAGGTTGACGAGGTGAGTATACACCGTTT
[1]
  PBM binding z-score: 1.11
[2]
  PBM binding z-score: 0.773
[3]
  PBM binding z-score: -0.233
[4]
  PBM binding z-score: 0.764
[5]
  PBM binding z-score: -0.00698
[6]
  PBM binding z-score: 1.79
[7]
  PBM binding z-score: 0.968
[8]
  PBM binding z-score: 0.974
[9]
  PBM binding z-score: 0.581
[10]
  PBM binding z-score: 0.771
[11]
  PBM binding z-score: 0.0825
[12]
  PBM binding z-score: 1.03
[13]
  PBM binding z-score: 0.76
[14]
  PBM binding z-score: 1.04
[15]
  PBM binding z-score: 0.684
[16]
  PBM binding z-score: 0.914
[17]
  PBM binding z-score: 0.374
[18]
  PBM binding z-score: 1.25
[19]
  PBM binding z-score: 0.63
[20]
  PBM binding z-score: 1.79

## TAGCGTAGGTCAGATCGGGCCAGTATACGCTATA
[1]
  PBM binding z-score: 2.62
[2]
  PBM binding z-score: 1.36
[3]
  PBM binding z-score: -0.421
[4]
  PBM binding z-score: 0.809
[5]
  PBM binding z-score: -0.55
[6]
  PBM binding z-score: 1.99
[7]
  PBM binding z-score: 0.602
[8]
  PBM binding z-score: 0.725
[9]
  PBM binding z-score: 0.0137
[10]
  PBM binding z-score: 0.225
[11]
  PBM binding z-score: -0.503
[12]
  PBM binding z-score: 0.617
[13]
  PBM binding z-score: -0.164
[14]
  PBM binding z-score: -0.912
[15]
  PBM binding z-score: -0.143
[16]
  PBM binding z-score: 1.48
[17]
  PBM binding z-score: -0.976
[18]
  PBM binding z-score: 1.23
[19]
  PBM binding z-score: -1.14
[20]
  PBM binding z-score: 3.07

## CGTCAAAGTTCAACTAAGGAAACGTAAAGCACGC
[1]
  PBM binding z-score: 7.38
[2]
  PBM binding z-score: 6.47
[3]
  PBM binding z-score: 3.78
[4]
  PBM binding z-score: 4.2
[5]
  PBM binding z-score: 2.11
[6]
  PBM binding z-score: 5.18
[7]
  PBM binding z-score: 5.11
[8]
  PBM binding z-score: 5.68
[9]
  PBM binding z-score: 2.56
[10]
  PBM binding z-score: 4.69
[11]
  PBM binding z-score: 0.565
[12]
  PBM binding z-score: 1.62
[13]
  PBM binding z-score: 1.02
[14]
  PBM binding z-score: 0.369
[15]
  PBM binding z-score: 3.9
[16]
  PBM binding z-score: 4.87
[17]
  PBM binding z-score: 2.97
[18]
  PBM binding z-score: 4.48
[19]
  PBM binding z-score: 1.12
[20]
  PBM binding z-score: 5.19
